Reference: ChEMBL document CHEMBL4513216, “Probing the Open Global Health Chemical Diversity Library for Multistage-Active Starting Points for Next-Generation Antimalarials” (ACS Infect Dis, 2020)
The campaign covered roughly 69,000 compounds. About 8,600 (12%) showed an effect of 50% or more. Shown is part of a subset that was picked to be rich in strong results.

The compounds below were run on Plasmodium berghei (assay: Screen against P. berghei liver stage (PbLuc), transformed with Luciferase, at 10uM). Settings: tested at 10 uM.
Assay type: functional, HepG2

Compound | INHIBITION [%]
COc1cccc(-n2cc3[nH]c(=O)n(C(C)C)n3c2=O)c1 | -34
COc1ccc(-c2cc(C3CCN(C(C)=O)CC3)ccn2)cc1 | -24.1
Cc1ccc(CN(C(=O)NCC2CCCO2)C2CC2)o1 (centres undefined) | -56.2
CC(=O)N1N=C(c2ccccc2)OC1C(=O)NCCc1cccc(F)c1 (centres undefined) | -18.2
CC(C)(C)OC(=O)N1CCC(C(=O)NCc2ccccc2)C1 (centres undefined) | -10.3
COCC(=O)N1CCC(=O)N(C2CCCC2)Cc2ccccc21 | -20.1
COc1ccc(F)c(CN2CCCC(O)(CNCc3ncc[nH]3)C2=O)c1 (centres undefined) | 33.2
CC(C)Cc1nc(OCC(N)=O)c(C#N)c2c1CCCC2 | 51
Cc1nc(C)n(CC2CCCN2Cc2nnc(-c3ccco3)o2)n1 (centres undefined) | 50
CCc1nc(C2CCCN(C(=O)CN(C)S(C)(=O)=O)C2)no1 (centres undefined) | 51.3
CC(NC(=O)N(C)Cc1ccncc1)c1cn(-c2ccccc2)nn1 (centres undefined) | 60.1
O=c1[nH]c(-c2ccccn2)nc2c1CCN(S(=O)(=O)N1CCCC1)C2 | 7.92
Cn1cc(C(=O)N2CCOc3cc(F)ccc32)ccc1=O | 16.1
Cc1nc(CN2CCCC(CCc3ccccc3C(F)(F)F)C2)co1 (centres undefined) | 74.5
COCc1nc(C(=O)N2CCCC2c2cc(C)on2)cs1 (centres undefined) | 0.914
CC(C)(C)c1nc(CN2CCc3onc(-c4cccc(F)c4)c3C2)no1 | 67.7
Cn1cc(N2C(=O)CC[C@@H]3[C@H]2CCN3C(=O)c2cscn2)cn1 | 52
CN(C)CC(=O)N1CCc2sc(C(=O)NCC3CC3)cc21 | -17.1
CCc1nc(C2CCCN2C(=O)c2cnns2)no1 (centres undefined) | 29.765
c1csc(-c2noc(CCCN3CCCC3Cn3cccn3)n2)c1 (centres undefined) | 39.8
CCN(CC)C(CNS(=O)(=O)c1ccc(C(C)=O)cc1)c1ccco1 (centres undefined) | 26.4
CC(C)n1nc(CN2CCOCC2)c2c1CN(Cc1ccsc1)C2 | -18.2
CCCn1ccnc1-c1cccc(NC(=O)[C@H]2CCC(=O)N2)c1 | 24.3

Compound | INHIBITION [%]
Cc1cnc(C(=O)N2CCC3(CCN3Cc3ccc(F)cc3)C2)cn1 (centres undefined) | 53.9
CCOc1c(Cl)cc(/C=C/c2ncc(C(=O)O)s2)cc1OC | 7.27
COc1ccc(C)cc1NC(=O)CNc1ccn(CC(N)=O)n1 | -41.6
CNC(=O)CN1CCOC(c2cccc(N)n2)C1 (centres undefined) | -5.8
Cc1cccc(CN2C[C@@H]3CN(C(=O)c4cnccn4)C[C@@H]3C2=O)n1 | 43.2
CCCC(O)CN1CC(C)(C)CN(C(=O)c2ccc(SC)cc2)CC1=O (centres undefined) | 43.4
NC(=O)CN1CCCC1c1cncc(Oc2ccc(Cl)cc2)n1 (centres undefined) | 13.5
Cc1c(C)c2c(c(C)c1O)CC[C@](C)(C(=O)O)O2 [(R)-TROLOX] | -10.3
Cc1noc(C)c1CN1C[C@@H](OCC(=O)N(C)C)[C@H]2OCCC[C@H]21 | 74.8
O=C(Cn1cc(Cl)cn1)N1CCCC(c2ccn[nH]2)C1 (centres undefined) | 28
CN(C)Cc1cnc2n1CCN(Cc1ccsc1)CC2 | 16.8
CCCn1nc(C)c2c(C(F)F)cc(=O)n(CC(=O)O)c21 | -7.59
Fc1ccc(CC2CCN(Cc3cscn3)CC2)cc1 | 68.1
CC(=O)Nc1ccc(Cl)c(C(=O)N(C)C(C)c2ccncn2)c1 (centres undefined) | 32.2
CSc1ccc(C(=O)N2CC(=O)N(Cc3cccs3)CC(O)C2)cc1 (centres undefined) | 19.2
COCCCNC(=O)Cc1cc(-c2ccccc2)on1 | -34.3
CC(NC(=O)Nc1cc(F)ccc1N1CCCCC1)c1nncn1C (centres undefined) | 25.7
CC(C)[C@H]1COC(=O)N1CC(=O)N1CCN(C(=O)c2ccco2)CC1 | 7.6
CC(C)CC(O)C1CCN(Cc2ccc(N(C)C)nc2)CC1 (centres undefined) | 10.6
CCOc1ccc(S(=O)(=O)N(CCOC)Cc2ccncc2)cc1F | 58.8
O=C(Cn1ccnc1)N1C[C@@H]2CC[C@H](Oc3cccc(F)c3)[C@@H]2C1 | 1.5
O=C(N[C@@H]1CN(c2ncccn2)C[C@@H]2CCCO[C@@H]21)c1cnccn1 | 20.2
O=C(O)c1cc2c(nc1NCC1CC1)CCN(C1CCOC1)CC2 (centres undefined) | 29.8

Compound | INHIBITION [%]
O=C(Cc1ccc(Cl)s1)Nc1ccc2c(c1)C(=O)NC2=O | -97.9
Cc1nc(Nc2cnccn2)cc(C2CCN(CCO)C2)n1 (centres undefined) | 23.2
O=C(NCCn1ccnc1)N1CCCC1c1cccs1 (centres undefined) | 7.333
Fc1ccccc1CN1CCC(c2noc(-c3ccccn3)n2)CC1 | -23.4
O=C(Nc1cccnc1N1CCSCC1)c1cc2c(s1)CCCCC2 | 19.8
CCC(OC)C(=O)NCC1CCN(c2cnn(C)c(=O)c2)CC1 (centres undefined) | -0.275
O=C(C1CCOCC1)N1CCOCC(Cc2ncccn2)C1 (centres undefined) | 19.3
Cc1ccccc1OCCN1CCCC1CS(N)(=O)=O (centres undefined) | -55.2
OC1(Cn2ccc3ncccc32)CCN(Cc2ccccn2)CC1 | 50.6
Cc1nnsc1CN1C[C@@H]2CC[C@H]1CN(Cc1ccccn1)C2 | -15.3
COc1ccc(C(CO)NC(=O)Nc2cccc(C(C)=O)c2)cc1 (centres undefined) | -6.51
CNC(=O)[C@@H]1[C@H]2CN(Cc3ccoc3)CCN2C[C@H]1c1ccccc1 | 9.36
Cc1nn(CCNS(=O)(=O)c2ccccc2)c(C)c1Cl | 48.3
O=C1N(CC2CC2)CCC12CCN(Cc1ccoc1)CC2 | 11.2
O=C(NCC1CCS(=O)(=O)C1)N1CCN(c2cnccn2)CC1 (centres undefined) | 50.3
CC[C@H]1CN(C(=O)c2cccc(-n3cnnc3)n2)CC[C@@]1(C)O | -0.71
CC(C1CCN(Cc2c(Cl)cncc2Cl)CC1)N1CCOCC1 (centres undefined) | 52.5
CCCc1nnc(NC(C)c2ccc(F)cc2)o1 (centres undefined) | 8.48
CS(=O)(=O)N[C@H]1COC[C@@H]2CN(Cc3ccco3)C[C@@H]21 | -19.1
Cc1ccc(CN2CCC3(CCC3NS(=O)(=O)c3ccccc3)CC2)o1 (centres undefined) | -12.4
CCOc1cc(CNC(=O)NCc2nc(C)c(C)s2)ccn1 | 30.1
CCn1cc(CN2CCCN(C(=O)c3ccc(C)o3)CC2)cn1 | 31.3
CC(NC(=O)CSCC#N)c1ccc(Cl)cc1 (centres undefined) | 34.7
